Assay outcomes deposited in PubChem by National Center for Advancing Translational Sciences (NCATS).
Cycloheximide cs – counter-screen for Shiga toxin inhibitors: cycloheximide protein synthesis inhibition. cell reporter, cycloheximide protein synthesis inhibition counterscreen. max response, %. 12% of 300,000 active; in the data active means max response mostly above about 13%, no sharp cut-off; inactive means mostly below about 14%; further: read at 38.3 µM for the half of the compounds with a filed dose; 0% is about no effect
AMA1-RON2 inh – inhibitors of Plasmodium falciparum AMA1-RON2 interaction; AlphaScreen AMA1-biotinylated RON2 peptide binding; Potency, µM (doses to about 58.2 µM), for inactives: at the top dose activity change, negative = inhibition, usual class: inhibitors; 0.2% of 360,000 active; AID 720542; active means well fitted inhibition curve with a large enough effect; inconclusive means small, poorly fitted or top-dose-only effect; inactive means no such curve, though single readings can be large or run the other way;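 further: potency means the concentration at half of the fitted maximal effect; 0% = vehicle wells and -100% = peptide control; nearly all actives have a fitted effect of over 45% in size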
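AMA1 (3D7) with his tag at 25 nM final met compounds first, then biotinylated RON2 peptide at 25 nM; detection used donor plus acceptor beads, 10 µg/mL apiece, read by AlphaScreen after 30 min at room temperature.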
Marburg entry inh – inhibitors of Marburg virus binding or cell entry; Marburg virus pseudotyped entry inhibition, cell reporter; Potency, µM (series often up to 37.8 µM), for the others: top-dose activity change, negative = inhibition, usual class: inhibitors; 1.8% of 300,000 active; calls by dose curve; tested in HEK293 cells; further: potency means the concentration at half of the fitted maximal effect; on the % scale 0 is the no-effect control and ±100 the full control effect
Lassa entry inh – Lassa virus entry inhibition | Lassa virus pseudotype entry inhibition, cell reporter | Potency, µM (highest dose often 37.9 µM), without a hit: at the top dose activity change, negative = inhibition, hits mostly inhibitors | 1.2% of 300,000 active; calls by dose curve; tested in HEK293 cells; further: potency means the concentration at half of the fitted maximal effect; on the % scale 0 is the no-effect control and ±100 the full control effect; nearly all actives have a fitted effect of over 50% in size
Shiga toxin inh – blocks Shiga toxin action in Vero cells. Vero cells, Shiga toxin protein synthesis inhibition reporter. inhibition, % at 38.7 µM. 9.2% of 290,000 active; in the data active means inhibition mostly above about 28%, no sharp cut-off; inactive means mostly below about 43%; further: 0% is about no effect
* marks the source's active call; other numbers are inactive results; [ ] = another dose, or the depositor's remark. This is one part of a sample in which hits are shown more often than they occur.

`CC(c1ccon1)N(C)C(=O)CCc1nnc(Cc2ccc(-c3ccccc3)cc2)o1` (centres undefined) gave Cycloheximide cs 16*, AMA1-RON2 inh 2% and Shiga toxin inh 40.
S=P(N1CCOCC1)(N1CC1)N1CC1 was read as AMA1-RON2 inh -2%, Marburg entry inh inconclusive and Lassa entry inh -25%[46.1 µM].
Screening COc1cc(-c2nnc(SCc3cc(=O)oc4cc(C)ccc34)o2)cc(OC)c1OC returned Cycloheximide cs 29*, AMA1-RON2 inh -1%, Marburg entry inh -34%, Lassa entry inh -12% and Shiga toxin inh 63.
O=C(NCc1ccccc1F)c1cc2ccccn2n1 was read as Lassa entry inh 14%[46.1 µM].
Screening On1c(-c2ccccc2)nc2ccc(Cl)cc21 returned Cycloheximide cs 26, AMA1-RON2 inh -10%, Marburg entry inh 0%, Lassa entry inh inconclusive and Shiga toxin inh 84*.
For COc1ccc2[nH]c3c(Cl)ncnc3c2c1 the results were Cycloheximide cs 1, AMA1-RON2 inh -5%, Marburg entry inh inconclusive, Lassa entry inh -23% and Shiga toxin inh -14.
For COc1ccc2c(c1)/C(=N/OC(=O)c1cccs1)CCC2 the results were Cycloheximide cs 42*, AMA1-RON2 inh 5%, Marburg entry inh 21%[46.1 µM], Lassa entry inh -2% and Shiga toxin inh 43.
For COc1ccc(/C=C/C(=O)c2c(O)c(OC)c3occc3c2OC)cc1 the results were Cycloheximide cs 15*, AMA1-RON2 inh -16%, Marburg entry inh inconclusive, Lassa entry inh -15% and Shiga toxin inh 20.
For COc1ccc(-c2nc3ccccc3n2OC(C)C(=O)O)cc1 (centres undefined) the results were Cycloheximide cs 35*, AMA1-RON2 inh 1%, Marburg entry inh 14%[46.1 µM], Lassa entry inh 26% and Shiga toxin inh 76*.
ClC1(Cl)CC1CSc1nnc(-c2ccncc2)o1 (centres undefined) was read as Cycloheximide cs 19*, AMA1-RON2 inh 0% and Shiga toxin inh 79.
O=C(Nc1ccc(Cl)cc1)Nc1ccccc1CC[N+](=O)[O-] was read as Cycloheximide cs 24, AMA1-RON2 inh 19%, Marburg entry inh -23%[46.1 µM], Lassa entry inh inconclusive and Shiga toxin inh 41*.
`CCOc1ccc(/C(O)=C2/C(=O)C(=O)N(c3ncccn3)C2c2ccc(C)cc2)cc1` (centres undefined) gave Cycloheximide cs -1, AMA1-RON2 inh 10%, Marburg entry inh -9%[14.2 µM], Lassa entry inh -15% and Shiga toxin inh -1.
`CCOc1ccc(-c2nnc(SCC(=O)Oc3ccccc3)o2)cc1` gave Marburg entry inh inconclusive and Lassa entry inh 13%[46.1 µM].
Screening CC(=O)Oc1c(S(=O)(=O)c2ccc(C)cc2)c(C)nn1C(C)(C)C returned Cycloheximide cs -1, AMA1-RON2 inh 10%, Marburg entry inh inconclusive, Lassa entry inh inconclusive and Shiga toxin inh -19.
`O=C(Cn1cc(C(F)(F)F)cc(Cl)c1=O)NCc1ccccc1` gave Cycloheximide cs 44*, AMA1-RON2 inh 33%, Marburg entry inh inconclusive, Lassa entry inh inconclusive and Shiga toxin inh 73*.
CCCCOC(=O)Oc1ccc2c(=O)c(Oc3cccc(C)c3)coc2c1 was read as Cycloheximide cs 35*, AMA1-RON2 inh -6%, Marburg entry inh inconclusive, Lassa entry inh -7% and Shiga toxin inh 11.
`O=S1(=O)CCN(Cc2ccccn2)CC1` gave Cycloheximide cs -5, AMA1-RON2 inh 29% and Shiga toxin inh -16.
CCc1ccc(S(=O)(=O)Nc2cccc(-c3ccc4nnc(C)n4n3)c2)s1 was read as AMA1-RON2 inh 2%, Marburg entry inh inconclusive and Lassa entry inh -17%.
Screening Cc1cc(I)ccc1Nc1c(C(=O)NOCC2CC2)cc(F)c(F)c1F returned Cycloheximide cs 17* and Shiga toxin inh 58*.
COC(=O)c1ccc(NN=Nc2ccc(C)cc2)cc1 was read as Cycloheximide cs 59*, AMA1-RON2 inh 0%, Marburg entry inh -47%, Lassa entry inh inconclusive and Shiga toxin inh 47*.
Screening O=C(Nc1ccc(CN2CCCCC2)cc1)c1ccc(Br)o1 returned Cycloheximide cs 31*, AMA1-RON2 inh -10%, Marburg entry inh -4%, Lassa entry inh 0% and Shiga toxin inh 79*.
`COc1ccc(-c2cn(CCN)c(-c3ccncc3)n2)cc1` gave AMA1-RON2 inh 14%.
For Cc1cccc(C)c1OCC(=O)Nc1c(C(=O)c2ccc(Br)cc2)oc2ccccc12 the results were Marburg entry inh 20%[46.1 µM] and Lassa entry inh -17%[46.1 µM].
